Laboratory results: the supplement of paper PMC10849652
The full data set covers some 7,900 targets. This sample favours those with a hit. About 0.6% of all pairs of compound and target were hits.

Compound: c1cn2cc(-c3ccc4cn[nH]c4c3)nc(Nc3ccc(N4CCOCC4)cc3)c2n1 [entospletinib]
Assay: log2 fold change, soluble protein after heating vs DMSO (PISA); higher = thermal stabilisation; K562 cells, 10 uM, 30 min; active = over 0.2 and 3.5 SD of the protein, either way, in both replicates (recomputed)
Method in brief: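 K562 cells at 2×10^6 cells/mL were treated with 10 μM compound for 30 min. Aliquots were heated for 3 min across 48°C-58°C, pooled, and extracted in PBS with 0.5% NP-40 at 4°C; soluble protein was the supernatant after 21,000xg for 90 min. Soluble protein was quantified by TMTpro 16plex LC-MS/MS with channel sums equalised, and reported as log2 fold change in thermal stability against DMSO controls, with values from duplicates.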

Sequence of UniProt P21796 (P21796 whole entry, looked up): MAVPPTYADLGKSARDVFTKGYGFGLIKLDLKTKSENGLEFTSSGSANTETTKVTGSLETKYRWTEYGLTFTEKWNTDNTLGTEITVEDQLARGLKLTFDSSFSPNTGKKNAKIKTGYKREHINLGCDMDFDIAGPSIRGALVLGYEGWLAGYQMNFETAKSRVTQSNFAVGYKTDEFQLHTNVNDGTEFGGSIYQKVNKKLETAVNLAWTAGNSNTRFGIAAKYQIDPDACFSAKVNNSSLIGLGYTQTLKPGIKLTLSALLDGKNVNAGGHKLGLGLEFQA
Sequence of UniProt Q7Z5K2 (Q7Z5K2 whole entry, looked up): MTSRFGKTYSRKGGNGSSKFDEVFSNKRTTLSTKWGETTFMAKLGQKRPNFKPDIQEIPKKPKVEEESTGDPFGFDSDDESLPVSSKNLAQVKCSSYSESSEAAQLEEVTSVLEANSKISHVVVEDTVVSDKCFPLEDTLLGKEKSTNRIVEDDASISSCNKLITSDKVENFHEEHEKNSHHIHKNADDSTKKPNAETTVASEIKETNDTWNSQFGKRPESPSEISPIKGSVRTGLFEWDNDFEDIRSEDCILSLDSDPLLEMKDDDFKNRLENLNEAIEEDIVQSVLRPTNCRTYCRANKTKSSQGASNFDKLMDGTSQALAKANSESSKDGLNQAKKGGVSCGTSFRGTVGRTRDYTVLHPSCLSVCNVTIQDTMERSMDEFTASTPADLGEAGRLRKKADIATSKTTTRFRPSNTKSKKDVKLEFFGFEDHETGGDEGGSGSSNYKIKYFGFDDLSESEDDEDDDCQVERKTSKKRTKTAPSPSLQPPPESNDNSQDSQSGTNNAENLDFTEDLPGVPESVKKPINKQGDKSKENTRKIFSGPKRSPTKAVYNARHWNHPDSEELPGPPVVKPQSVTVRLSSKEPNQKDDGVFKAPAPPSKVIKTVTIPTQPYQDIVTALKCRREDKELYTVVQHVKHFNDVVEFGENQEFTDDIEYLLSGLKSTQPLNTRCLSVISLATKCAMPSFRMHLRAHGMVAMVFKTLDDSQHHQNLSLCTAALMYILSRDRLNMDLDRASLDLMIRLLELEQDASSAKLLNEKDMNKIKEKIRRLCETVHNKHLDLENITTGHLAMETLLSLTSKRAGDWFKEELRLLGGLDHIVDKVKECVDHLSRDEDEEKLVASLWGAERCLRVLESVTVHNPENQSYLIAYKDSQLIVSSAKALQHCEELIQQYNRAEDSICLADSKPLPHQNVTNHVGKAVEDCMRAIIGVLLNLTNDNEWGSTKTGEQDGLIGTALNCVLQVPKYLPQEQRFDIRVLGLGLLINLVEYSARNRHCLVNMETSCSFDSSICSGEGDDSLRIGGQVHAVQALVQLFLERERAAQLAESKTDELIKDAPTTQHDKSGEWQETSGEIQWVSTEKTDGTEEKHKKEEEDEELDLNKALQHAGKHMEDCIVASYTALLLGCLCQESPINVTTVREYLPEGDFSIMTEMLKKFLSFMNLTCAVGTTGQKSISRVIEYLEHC
Sequence of UniProt Q99757 (Q99757 whole entry, looked up): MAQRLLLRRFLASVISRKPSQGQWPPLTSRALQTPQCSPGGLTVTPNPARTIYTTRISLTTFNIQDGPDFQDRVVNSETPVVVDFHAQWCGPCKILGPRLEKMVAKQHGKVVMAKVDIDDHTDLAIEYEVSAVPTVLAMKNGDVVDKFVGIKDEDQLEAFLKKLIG
Sequence of UniProt Q9P0T7 (Q9P0T7 whole entry, looked up): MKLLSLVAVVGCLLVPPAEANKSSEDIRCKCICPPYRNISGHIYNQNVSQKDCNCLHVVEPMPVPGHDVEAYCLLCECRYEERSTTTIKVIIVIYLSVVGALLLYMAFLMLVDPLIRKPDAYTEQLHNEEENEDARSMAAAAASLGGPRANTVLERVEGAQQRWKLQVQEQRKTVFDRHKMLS
Sequence of UniProt Q96HV5 (Q96HV5 whole entry, looked up): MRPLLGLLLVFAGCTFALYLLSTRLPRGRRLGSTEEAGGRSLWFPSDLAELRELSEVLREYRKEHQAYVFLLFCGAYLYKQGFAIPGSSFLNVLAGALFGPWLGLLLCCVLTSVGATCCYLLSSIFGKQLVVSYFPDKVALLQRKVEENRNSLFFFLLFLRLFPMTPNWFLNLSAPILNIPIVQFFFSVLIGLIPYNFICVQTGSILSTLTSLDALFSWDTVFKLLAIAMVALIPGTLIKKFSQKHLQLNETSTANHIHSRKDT
Sequence of UniProt Q92973 (Q92973 whole entry, looked up): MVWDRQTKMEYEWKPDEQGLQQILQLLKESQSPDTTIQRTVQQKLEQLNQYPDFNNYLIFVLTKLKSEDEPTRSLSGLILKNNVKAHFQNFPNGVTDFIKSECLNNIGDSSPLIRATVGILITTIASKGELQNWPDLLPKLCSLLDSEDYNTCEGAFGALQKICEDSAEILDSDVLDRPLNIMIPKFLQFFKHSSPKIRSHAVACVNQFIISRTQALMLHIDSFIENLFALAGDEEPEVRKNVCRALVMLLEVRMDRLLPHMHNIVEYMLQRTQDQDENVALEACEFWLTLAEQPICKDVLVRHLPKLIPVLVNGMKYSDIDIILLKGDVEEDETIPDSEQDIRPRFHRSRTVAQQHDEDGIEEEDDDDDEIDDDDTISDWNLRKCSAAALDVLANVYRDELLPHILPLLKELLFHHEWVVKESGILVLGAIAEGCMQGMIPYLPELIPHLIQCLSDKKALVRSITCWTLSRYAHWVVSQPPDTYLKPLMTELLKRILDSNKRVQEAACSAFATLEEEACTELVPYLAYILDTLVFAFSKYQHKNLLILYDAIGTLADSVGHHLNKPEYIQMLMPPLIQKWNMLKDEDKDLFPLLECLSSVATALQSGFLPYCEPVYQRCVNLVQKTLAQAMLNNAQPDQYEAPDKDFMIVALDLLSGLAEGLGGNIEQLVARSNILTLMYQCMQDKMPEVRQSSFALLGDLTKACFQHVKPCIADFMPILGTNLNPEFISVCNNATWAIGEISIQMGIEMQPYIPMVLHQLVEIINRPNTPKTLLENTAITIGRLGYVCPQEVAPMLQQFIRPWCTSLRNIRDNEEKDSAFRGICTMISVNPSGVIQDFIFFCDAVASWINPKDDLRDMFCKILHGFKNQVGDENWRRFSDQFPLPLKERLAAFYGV
Sequence of UniProt Q5TAX3 (Q5TAX3 whole entry, looked up): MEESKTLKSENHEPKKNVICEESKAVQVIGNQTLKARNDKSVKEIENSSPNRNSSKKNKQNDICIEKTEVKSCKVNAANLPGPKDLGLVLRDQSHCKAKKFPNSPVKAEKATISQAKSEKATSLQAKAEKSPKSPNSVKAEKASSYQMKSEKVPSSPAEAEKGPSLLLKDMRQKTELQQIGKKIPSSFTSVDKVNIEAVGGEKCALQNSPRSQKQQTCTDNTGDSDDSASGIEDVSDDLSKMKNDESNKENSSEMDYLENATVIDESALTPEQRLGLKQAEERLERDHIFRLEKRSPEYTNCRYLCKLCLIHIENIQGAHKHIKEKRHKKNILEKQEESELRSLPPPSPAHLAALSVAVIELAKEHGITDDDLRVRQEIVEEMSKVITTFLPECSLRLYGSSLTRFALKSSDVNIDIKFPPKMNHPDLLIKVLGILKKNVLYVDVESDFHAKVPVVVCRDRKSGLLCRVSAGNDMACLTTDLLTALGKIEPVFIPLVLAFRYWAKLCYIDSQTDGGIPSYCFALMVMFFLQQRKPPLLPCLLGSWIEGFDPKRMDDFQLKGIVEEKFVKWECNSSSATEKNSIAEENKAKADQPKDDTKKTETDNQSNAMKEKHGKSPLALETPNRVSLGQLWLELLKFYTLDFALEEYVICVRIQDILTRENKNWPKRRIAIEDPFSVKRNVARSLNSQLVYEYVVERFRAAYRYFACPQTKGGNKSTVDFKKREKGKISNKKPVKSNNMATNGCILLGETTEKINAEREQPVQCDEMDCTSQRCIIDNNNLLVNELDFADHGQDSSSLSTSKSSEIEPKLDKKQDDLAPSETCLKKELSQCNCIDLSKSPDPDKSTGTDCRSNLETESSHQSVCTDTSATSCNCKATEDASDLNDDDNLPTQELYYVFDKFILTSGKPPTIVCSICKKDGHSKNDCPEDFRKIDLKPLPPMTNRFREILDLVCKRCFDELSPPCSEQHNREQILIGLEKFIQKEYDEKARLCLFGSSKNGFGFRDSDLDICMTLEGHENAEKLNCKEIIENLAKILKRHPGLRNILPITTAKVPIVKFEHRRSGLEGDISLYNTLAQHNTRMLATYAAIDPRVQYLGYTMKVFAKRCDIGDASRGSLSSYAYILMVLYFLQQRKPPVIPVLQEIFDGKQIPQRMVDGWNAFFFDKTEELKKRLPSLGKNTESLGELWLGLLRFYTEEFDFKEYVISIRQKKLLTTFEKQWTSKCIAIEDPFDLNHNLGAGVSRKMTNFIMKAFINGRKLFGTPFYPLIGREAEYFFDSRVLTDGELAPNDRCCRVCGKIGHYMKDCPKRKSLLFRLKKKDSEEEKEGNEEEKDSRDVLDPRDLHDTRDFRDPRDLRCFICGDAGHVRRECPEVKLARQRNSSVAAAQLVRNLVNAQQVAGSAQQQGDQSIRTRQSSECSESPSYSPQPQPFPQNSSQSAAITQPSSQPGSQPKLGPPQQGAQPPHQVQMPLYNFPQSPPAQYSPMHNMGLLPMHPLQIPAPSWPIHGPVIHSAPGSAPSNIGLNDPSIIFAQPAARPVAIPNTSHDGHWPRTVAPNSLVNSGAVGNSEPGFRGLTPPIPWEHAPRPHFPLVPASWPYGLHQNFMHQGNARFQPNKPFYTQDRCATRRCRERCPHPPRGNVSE
Sequence of UniProt O43396 (O43396 whole entry, looked up): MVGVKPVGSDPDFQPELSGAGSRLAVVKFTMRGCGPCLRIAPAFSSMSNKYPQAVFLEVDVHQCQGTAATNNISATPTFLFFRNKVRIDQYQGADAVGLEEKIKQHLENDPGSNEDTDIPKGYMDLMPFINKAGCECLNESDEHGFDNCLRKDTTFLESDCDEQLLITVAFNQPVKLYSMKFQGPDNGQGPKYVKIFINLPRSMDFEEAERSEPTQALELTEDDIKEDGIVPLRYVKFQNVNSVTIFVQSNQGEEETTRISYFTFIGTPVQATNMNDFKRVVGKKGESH
Sequence of UniProt P61960 (P61960 whole entry, looked up): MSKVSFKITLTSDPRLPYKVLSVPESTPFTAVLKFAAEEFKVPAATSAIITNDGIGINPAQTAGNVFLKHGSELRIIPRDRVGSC

log2 fold change, active:
TVP23C (UniProt Q96ET8) 0.419

log2 fold change, inactive:
VARS2, A0A0G2JL52 -0.03
UFM1 (UniProt P61960) -0.079
UBE4A isoform 2 (UniProt Q14139) -0.043
USP9X (UniProt Q93008) -0.01
TPM2 (UniProt P07951) -0.069
UBE2D1 (UniProt P51668) -0.025
TUT4 (UniProt Q5TAX3) 0.066
UFL1 (UniProt O94874) -0.025
UFD1 isoform 1 (UniProt Q92890) -0.047
TMEM63B (UniProt Q5T3F8) 0.011
WDR47 (UniProt O94967) 0.011
VRK2 (UniProt Q86Y07) -0.078
TSC2 (UniProt P49815) -0.17
WASHC2A (UniProt Q641Q2) 0.03
USP25 isoform 3 (UniProt Q9UHP3) 0
TRAPPC11 (UniProt Q7Z392) 0.012
TMEM41A (UniProt Q96HV5) 0.042
TOMM20 (UniProt Q15388) 0.069
TMEM104 (UniProt Q8NE00) 0.001
VPS8 (UniProt Q8N3P4) 0.034
WAPL isoform 3 (UniProt Q7Z5K2) -0.037
VWA8 (UniProt A3KMH1) -0.03
TXNL1 (UniProt O43396) 0.034
VDAC1 (UniProt P21796) -0.012
VTA1 (UniProt Q9NP79) -0.005
WDR46, A0A0G2JJL1 0.023
TNPO1 (UniProt Q92973) -0.001
UCHL5 (UniProt Q9Y5K5) -0.023
TMEM173 (UniProt Q86WV6) -0.022
TRIM23 (UniProt P36406) -0.041
TRAPPC8 (UniProt Q9Y2L5) 0.004
XRCC5 (UniProt P13010) -0.039
UPF3B (UniProt Q9BZI7) 0.098
UBXN10 (UniProt Q96LJ8) 0.013
TMEM9 (UniProt Q9P0T7) -0.05
WDR7 (UniProt Q9Y4E6) 0.126
TRIM28 (UniProt Q13263) -0.025
TXN2 (UniProt Q99757) 0
TSEN2 (UniProt Q8NCE0) -0.041
